Source: PubChem BioAssay (NCI)
This is part of a sample that, as a whole, favours compounds with a hit. Of some 83,000 tested, about 20% had one in any assay.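 96-well plates, one dose, 48 hours. Percent growth reported; active if below 10.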 A number with no mark means an inactive call. The source made the active and inactive calls.

The molecules below were run on HL-60(TB) leukemia (assay: NCI-60 one-dose screen, 48 h (100 = growth as untreated, 0 = no growth, -100 = all killed)). Details: 10 µM unless noted.

**Q.** Which growth does the source give for CS(=O)CCCCCN=C=S (stereo not given) here?
**A.** Its growth is -33.9% (active).

**Q.** How did the growth turn out when O=C1Nc2ccccc2C2c3cccn3-c3ccccc3N12 (stereo not given) was run?
**A.** Its growth is 86.1%.

**Q.** For CCN(Cc1ccc(CN(CC)C(=O)C(Cl)(Cl)Cl)cc1)C(=O)C(Cl)(Cl)Cl, which growth is on record?
**A.** Its growth is 6.38% (active).

**Q.** How did the growth turn out when Cc1nc2cc(O)c(O)cc2cc1Oc1ccc(NC(=O)Nc2ccc(Cl)c(Cl)c2)cc1 was run?
**A.** Its growth is 96.8%.

**Q.** For CCCCN(CCC#N)C(N)=O, which growth is on record?
**A.** Its growth is 99.6%.

**Q.** For Cc1ccc(-c2nc(N3CCCNCC3)c3oc(-c4ccc(C)cc4)nc3n2)cc1, which growth is on record?
**A.** The growth was -69.3% (active).

**Q.** How did the growth turn out when O=C(Nc1ccc(Cl)cc1)c1cc2c(cc1O)[nH]c1ccccc12 was run?
**A.** The growth was -24.5% (active).

**Q.** How did the growth turn out when C=C1C(=O)O[C@H]2[C@H]1CC/C(C=Nc1c(N)cc(C(F)(F)F)cc1Br)=C\CC[C@@]1(C)O[C@@H]21 was run?
**A.** The growth was -13.1% (active).

**Q.** For COc1cccc(N2CCN(c3cccc(C)n3)CC2)c1, which growth is on record?
**A.** Its growth is 100%.

**Q.** COc1ccc(Cl)cc1NC(=O)c1cc2c([nH]1)-c1nc(N)sc1CCC2 was tested. Which growth did it give?
**A.** The growth was 56.9%.

**Q.** For C1=C\CCCCN2CC[C@H]3[C@H](CCCC/C=C\CCCN4C[C@@H](CCCCC/1)C[C@@H]3C4)C2, which growth is on record?
**A.** The growth was -35.5% (active).

**Q.** COc1cccc(CNc2cccc3cn[nH]c23)c1O was tested. Which growth did it give?
**A.** Its growth is 144%.

**Q.** With O=S(=O)(NCCO)c1ccc(OCCOc2ccc(S(=O)(=O)NCCO)cc2)cc1 as the molecule, how does the growth read?
**A.** The growth was 68.4%.

**Q.** C/C(=N\N1CC(=O)NC1=O)c1ccc([N+](=O)[O-])o1 was tested. Which growth did it give?
**A.** The growth was 62.7%.

**Q.** COC(=O)/C=C1/SC(=Nc2ccc([N+](=O)[O-])cc2)N(CCc2c[nH]c3ccc(O)cc23)C1=O was tested. Which growth did it give?
**A.** The growth was 32.2%.

**Q.** How did the growth turn out when CCc1ccc(-c2ccc(Nc3ccccc3)nn2)cc1S(N)(=O)=O was run?
**A.** Its growth is 47.4%.

**Q.** Which growth does the source give for COc1cc(OC)c(C(=O)C(CN(C)C)CN(C)C)cc1OC here?
**A.** The growth was -63.5% (active).

**Q.** How did the growth turn out when O=S(=O)(c1ccccc1)N1CCCN(c2nc(-c3ccccc3)nc3nc(-c4ccccc4)oc23)CC1 was run?
**A.** Its growth is 102%.

**Q.** Cc1ccc(C2CC(c3cccc(Nc4ccncc4)c3)=NN2c2ccc(Cl)cc2)cc1 (stereo not given) was tested. Which growth did it give?
**A.** The growth was -55.6% (active).

**Q.** Which growth does the source give for CC12CCC(CC1)C(C)(C)O2 here?
**A.** The growth was 103%.

**Q.** Which growth does the source give for CCCCc1nc(Cl)c(C2CC(c3ccc(S(N)(=O)=O)cc3)=NN2c2ccc(C#N)cc2)[nH]1 (stereo not given) here?
**A.** The growth was 92.7%.

**Q.** CS(=O)/C(C#N)=C\C=C\c1cccc(Cl)c1 (stereo not given) was tested. Which growth did it give?
**A.** The growth was -1.97% (active).

**Q.** NS(=O)(=O)Oc1cccc(-c2nc3sccn3c2-c2ccccc2)c1 was tested. Which growth did it give?
**A.** Its growth is 0.181% (active).

**Q.** How did the growth turn out when c1cnc2[nH]cc(-c3csc(-c4cn(CCCN5CCCCC5)c5ccccc45)n3)c2c1 was run?
**A.** Its growth is -2.66% (active).

**Q.** For O=C(NCO)c1ccccc1, which growth is on record?
**A.** The growth was 94.4%.

**Q.** How did the growth turn out when CCOC(=O)/C(C#N)=C1/C(=O)Nc2ccccc21 was run?
**A.** Its growth is 149%.

**Q.** For CC(C)(C)c1cc(O)c(C(C)(C)C)cc1O, which growth is on record?
**A.** Its growth is 35.1%.

**Q.** Which growth does the source give for Cc1ccc2c(/C=C/C(=O)c3cc(CN4CCOCC4)c(O)c4nc(C)ccc34)cc(CN3CCOCC3)c(O)c2n1 here?
**A.** The growth was -25.2% (active).

**Q.** O=C(/C=C/c1cccc([N+](=O)[O-])c1)c1ccc(Nc2nc(N3CCCCC3)nc(N3CCCCC3)n2)cc1 was tested. Which growth did it give?
**A.** The growth was 79.4%.

**Q.** With COC(=O)c1ccc2c(c1)Oc1ccc(Cl)cc1-c1cc(C)nn1-2 as the molecule, how does the growth read?
**A.** The growth was 103%.

**Q.** CCN(CC)S(=O)(=O)c1ccc2[nH]c(=O)cc(C(=O)Nc3ccc(OC)cc3OC)c2c1 was tested. Which growth did it give?
**A.** The growth was 101%.

**Q.** COc1ccc(C(=O)c2cc(C)c(OC)c(C)c2)c(OC)c1OC(=O)C(Cl)Cl was tested. Which growth did it give?
**A.** Its growth is -35.7% (active).

**Q.** Which growth does the source give for CCSCC1CC(O)(c2ccccc2)CC(c2ccc(F)cc2)O1 (stereo not given) here?
**A.** The growth was -31.9% (active).

**Q.** Which growth does the source give for S=c1nc2[nH]c3ccccc3c2n[nH]1 here?
**A.** Its growth is 148%.

**Q.** Which growth does the source give for CCCCCN1C=C/C(=C\C(=O)N(C)c2ccccc2Br)c2ccccc21 here?
**A.** Its growth is 76.9%.

**Q.** CNC(=O)c1cc(Oc2ccc(NC(=O)Nc3ccc(Cl)c(C(C)(C)C)c3)c(F)c2)ccn1 was tested. Which growth did it give?
**A.** The growth was 46.7%.

**Q.** Which growth does the source give for O=C1/C(=C/c2ccc(O)cc2)CSc2ccc(Cl)cc21 here?
**A.** Its growth is 22.7%.

**Q.** CN1CCN(c2nc(Nc3ccc(O)cc3)nc3ccccc23)CC1 was tested. Which growth did it give?
**A.** The growth was 61.4%.

**Q.** COc1ccc(-n2nnnc2-c2cn[nH]c2C(F)(F)F)cc1 was tested. Which growth did it give?
**A.** The growth was 98.3%.

**Q.** CCN(CC)CC(O)c1cc(-c2ccc(Cl)cc2)nc2c(C)c(Cl)ccc12 (stereo not given) was tested. Which growth did it give?
**A.** Its growth is -71.5% (active).
